Assay outcomes: PubChem BioAssay, several laboratories
PfHsp90 set2: growth inhibition of yeast expressing Plasmodium Hsp90; S. cerevisiae expressing PfHsp90, BacTiter-Glo ATP, 48 h; yeast lacking PDR1 and PDR3 efflux regulators; inhibition, % at 9.4 µM; hit rate 0.32% among 310,000;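 active = every replicate shows inhibition above about 80%, whatever the replicate mean, limit read from the data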
tim23-1 inh: growth inhibitors of tim23-1 mutant yeast; S. cerevisiae tim23-1 growth, BacTiter-Glo luminescence, 24 h; inhibition, % at 20 µM; hit rate 1.3% among 330,000; AID 463212;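 active = growth inhibition of the mutant yeast at or above 50%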;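 note: temperature-sensitive mutant grown at 25 °C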
Rce1 inhib: yeast Ras-converting enzyme inhibition | Q03530 | yeast membranes, quenched prenylated peptide cleavage fluorescence | calls only | hit rate 0.27% among 290,000;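 active = fall in fluorescence gain of 50% or more versus controls, with final raw signal at or below 3038400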
Target sequence (Q03530 whole entry, looked up): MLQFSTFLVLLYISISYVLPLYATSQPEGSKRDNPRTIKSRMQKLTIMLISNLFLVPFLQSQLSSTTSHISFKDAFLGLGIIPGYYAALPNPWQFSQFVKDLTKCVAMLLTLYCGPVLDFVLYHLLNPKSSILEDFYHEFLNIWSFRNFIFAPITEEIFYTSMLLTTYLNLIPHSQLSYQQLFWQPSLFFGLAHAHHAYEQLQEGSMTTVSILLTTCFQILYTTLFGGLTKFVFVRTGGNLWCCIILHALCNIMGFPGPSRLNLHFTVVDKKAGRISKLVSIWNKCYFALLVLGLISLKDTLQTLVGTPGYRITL
TIM10 inh: growth inhibitors of TIM10 yeast strain; S. cerevisiae TIM10 strain growth, BacTiter-Glo luminescence, 24 h; AID 463195; hit rate 1.4% among 330,000; inhibition, % at 10 µM;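 active = inhibition of 40% or more at the single tested concentration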;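 note: wild-type TIM10 isogenic control strain grown at permissive 25 °C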
tim10-1 inh: tim10-1 yeast growth inhibition | AID 463190 | S. cerevisiae tim10-1 ts strain growth, BacTiter-Glo, 24 h | hit rate 2.2% among 330,000 | inhibition, % at 20 µM;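 active = inhibition of at least 40%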;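 note: mutant grown at 25 °C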
tim10-1 confirm: confirmation of tim10-1 mutant yeast growth inhibitors; shares compounds with tim10-1 inh; S. cerevisiae tim10-1 ts strain growth, BacTiter-Glo, 24 h; inhibition, % at 20 µM; hit rate 56% among 7,400; AID 463213;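 active = inhibition of yeast growth at or above a set limit in either of two repeat tests at 20 µM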;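 note: tim10-1 mutant grown at permissive 25 °C to find synthetic lethal compounds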
tim10 confirm: TIM10 yeast growth inhibition, confirmed; shares compounds with TIM10 inh; S. cerevisiae tim10 strain growth, BacTiter-Glo luminescence, 24 h; inhibition, % at 10 µM; hit rate 63% among 4,600; AID 463215;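 active = inhibition of yeast growth at or above a set limit in either of two replicates at 10 µM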; note: this counterscreen used the strain with wild-type TIM10
tim23-1 conf: confirmation of tim23-1 mutant yeast growth inhibitors. inhibition, % at 20 µM. AID 463218. hit rate 83% among 4,400. shares compounds with tim23-1 inh. S. cerevisiae tim23-1 growth, BacTiter-Glo luminescence, 24 h;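 active = inhibition above about 39% in either of two replicate wells at 20 µM, limit read from the data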;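 note: temperature-sensitive tim23-1 mutant grown at 25 °C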
Large screens that a line does not name were inactive (follow-up assays come after a bar, where shown). This is a sample that favours compounds with a hit; in the whole collection about 3.7% have one here.

CCOc1ccc(C(=O)NCC(=O)OCCN2C(=O)c3ccccc3C2=O)cc1OCC	none (no result: Rce1 inhib)
Cc1ccc(C(=O)Nc2ncc(Cc3ccccc3)s2)o1	tim23-1 inh 57.1, TIM10 inh 48.8, tim10-1 inh 53.3 | tim10-1 confirm 49.5 | tim10 confirm 50.5 | tim23-1 conf 53.9
Fc1ccc(-c2ccnc3nc(N4CCN(c5ccccc5)CC4)nn23)cc1	none
Cc1nnc(C)n1/N=C/c1cc(Br)cc(Br)c1O	PfHsp90 set2 101, tim23-1 inh 63, TIM10 inh 63, tim10-1 inh 56 | tim10-1 confirm 32 | tim10 confirm inactive | tim23-1 conf 85
CCN(CC)/C(Sc1ccccc1)=C(\C(Cl)=C(Cl)Cl)[N+](=O)[O-]	tim23-1 inh 51.2, TIM10 inh 46.3, tim10-1 inh 44.1 | tim10-1 confirm 35.1 | tim10 confirm inactive | tim23-1 conf 50.5
COc1ccc(-c2nc(-c3ccccc3)c(-c3cc([N+](=O)[O-])ccc3C)[nH]2)cc1O	tim23-1 inh 53, tim10-1 inh 44 | tim10-1 confirm 36 | tim23-1 conf 58
NC(=O)[C@H]1CC2(CC(c3cccc(NC(=O)CC(c4ccccc4)c4ccccc4)c3)=NO2)CN1C(=O)CC(c1ccccc1)c1ccccc1 (some centres not stated)	none (no result: PfHsp90 set2)
CCN(CC(=O)Nc1cccc(OC)c1)C(=O)c1cccc(S(=O)(=O)N2CCc3ccccc32)c1	none (no result: tim23-1 inh, Rce1 inhib, TIM10 inh, tim10-1 inh)
CN(C1CCCCC1)S(=O)(=O)c1cc2c(cc1Cl)NC(=O)CO2	tim23-1 inh 51.1, tim10-1 inh 47.5 | tim10-1 confirm inactive | tim23-1 conf inactive
CN(C)c1ccc(N2C(=O)CC(Sc3ccccc3C(=O)O)C2=O)cc1 (configuration not stated)	none
CC1=NNC(=O)/C1=C\c1cn(-c2ccccc2)nc1-c1ccc(F)cc1	none (no result: PfHsp90 set2, tim23-1 inh, TIM10 inh, tim10-1 inh)
CCSc1nnc(-c2ccc(C)cc2)c2ccccc12	tim23-1 inh 64, TIM10 inh 44, tim10-1 inh 55 | tim10-1 confirm 49 | tim10 confirm inactive | tim23-1 conf 70
Cc1nn(-c2ccccc2)c2c1C1(C(=O)N3c4c(cccc41)C(C)CC3(C)C)C(C#N)=C(N)O2 (configuration not stated)	tim23-1 inh 68.7, TIM10 inh 51.9, tim10-1 inh 74.7 | tim10-1 confirm 72.8 | tim10 confirm 42.8 | tim23-1 conf 77.8
CC1=NN(C(N)=S)C(=O)C1N=Nc1ccc(Cl)cc1Cl (configuration not stated)	tim23-1 inh 64, TIM10 inh 46, tim10-1 inh 57 | tim10-1 confirm 56 | tim10 confirm 58 | tim23-1 conf 73
CCOc1cc(/C=C2\CN(C)C/C(=C\c3ccc(O)c(OCC)c3)C2=O)ccc1O	tim23-1 inh 52.0, tim10-1 inh 57.7 | tim10-1 confirm 47.2 | tim23-1 conf 61.5
CCOCCCNC(=O)/C(C#N)=C/c1ccc(Cl)c([N+](=O)[O-])c1	tim23-1 inh 86.1, TIM10 inh 65.9, tim10-1 inh 47.3 | tim10-1 confirm 72.8 | tim10 confirm 81.9 | tim23-1 conf 88.2
Cc1ccc(S(=O)(=O)N(C)CC(=O)N2CCCCCCC2)cc1	none (no result: PfHsp90 set2)
COC(=O)C1=C(C)OC(N)=C(C#N)C1c1cc2cccc(C)c2nc1Cl (configuration not stated)	tim23-1 inh 63.9, tim10-1 inh 43.7 (no result: PfHsp90 set2) | tim10-1 confirm inactive | tim23-1 conf 58.1
N/C(=N\OC(=O)c1ccc(=O)n(Cc2ccc(Cl)cc2)c1)c1ccccn1	tim23-1 inh 52.9, TIM10 inh 53.7, tim10-1 inh 67.2 (no result: PfHsp90 set2) | tim10-1 confirm 60.0 | tim10 confirm 53.1 | tim23-1 conf 48.0
COc1ccc(CNC(=O)CSC(=S)N2CCCC2)cc1	none (no result: Rce1 inhib)
FC(F)(F)Sc1ccc(NC(=S)NCc2ccccc2)cc1	tim23-1 inh 52.3, TIM10 inh 53.0, tim10-1 inh 57.9 | tim10-1 confirm 69.9 | tim10 confirm 58.7 | tim23-1 conf 53.4
Cc1noc(NS(=O)(=O)c2ccc(NC(=O)C(Cl)(Cl)Cl)cc2)c1C	none
O=C(Nc1ccc(F)cc1F)c1c(C(F)(F)F)ccnc1Oc1ccc(Cl)cc1	none
Cc1ccccc1C(=O)NCCNC(=O)c1cnccn1	none
COc1ccc(-c2nc(N3CCCCCC3)sc2C(=O)c2ccccc2)cc1	none
COc1ccc(Br)cc1/C=c1\sc2nc(-c3ccco3)nn2c1=O	tim23-1 inh 53.0, TIM10 inh 41.6, tim10-1 inh 54.3 | tim10-1 confirm 44.2 | tim10 confirm 38.5 | tim23-1 conf 54.8
CCN(CC)c1ccc(/C=C2\SC(=O)N(C(C)C)C2=O)o1	tim23-1 inh 60.1, TIM10 inh 57.0, tim10-1 inh 61.9 (no result: PfHsp90 set2) | tim10-1 confirm 43.5 | tim10 confirm 63.7 | tim23-1 conf 74.2
CCOC(=O)/C(C#N)=C1\C(=O)N(Cc2ccccc2)c2ccccc21	tim23-1 inh 52.7, tim10-1 inh 42.6 | tim10-1 confirm inactive | tim23-1 conf 53.2
COc1ccc(Nc2nc(Nc3ccc(OC)cc3)nc(SC3=NCCS3)n2)cc1	none | tim10-1 confirm inactive
O=C(CSc1ccc(Cl)cc1)N/N=C/c1ccc([N+](=O)[O-])o1	tim23-1 inh 54.7, tim10-1 inh 61.6 | tim10-1 confirm 36.9 | tim23-1 conf 56.5
O=C(CSc1ccccc1)Nc1ccc(C(=O)Nc2ccc(O)cc2)cc1	none
CCCc1cc(=O)oc2cc(OCc3ccc(C(=O)O)o3)ccc12	none
O=c1[nH]c(=S)[nH]c(O)c1N=Nc1ccc(-c2ccccc2)cc1[N+](=O)[O-]	none (no result: PfHsp90 set2, tim23-1 inh, TIM10 inh, tim10-1 inh)
C=CC(=O)NC1CC2CCC1(C)C2(C)C (configuration not stated)	none
Cc1[nH][nH]c(=O)c1C(c1ccc(-c2ccc(F)cc2)o1)c1c(C)[nH][nH]c1=O	tim23-1 inh 84.5, tim10-1 inh 50.9 | tim10-1 confirm inactive | tim23-1 conf 60.5
O=C(Nc1ccc(Cl)cc1)[C@@H]1[C@@H]2C(=O)N(c3ccc(Cl)cc3)C(=O)[C@@H]2[C@H]2C=CC=NN21	none (no result: PfHsp90 set2)
COc1ccc2cc(-c3ccccc3)ncc2c1	none
CCC(C)(C)NC(=O)CCn1c(-c2ccccc2)cc(C(C)=O)c1C	none
COc1ccc(/C=C2\CCc3ccccc3C2=O)cc1O	tim23-1 inh 64.8, TIM10 inh 45.1, tim10-1 inh 53.8 | tim10-1 confirm 41.4 | tim10 confirm 42.3 | tim23-1 conf 58.8
CC1CCCC(NS(=O)(=O)c2ccc3c(c2)OCCO3)C1C (configuration not stated)	tim23-1 inh 52.1, tim10-1 inh 57.0 | tim10-1 confirm 47.8 | tim23-1 conf 58.9
N#Cc1cc(O)c(-n2nnc3ccccc32)cc1C#N	none
CCNC(=S)NNC(=O)c1cc(-c2ccc(OC)cc2)nc2ccccc12	tim23-1 inh 85.8, TIM10 inh 54.2, tim10-1 inh 81.8 | tim10-1 confirm 73.7 | tim10 confirm inactive | tim23-1 conf 78.4
